Compounds with a hit are over-represented: about 6.6% of the library has one in this group of screens.
TGFb SMAD3 inh: inhibitors of TGF-b signaling; HepG2 CAGA-GFP TGF-b/SMAD3 reporter, GFP fluorescence, 18 h; TGF-beta stimulated, 500 pg/mL final; Potency, µM (doses to about 46.1 µM), usual class: inhibitors; 410,000 tested, 1.2% active; AID 588855; note: nearly all actives have a fitted effect of over 65% in size
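Inhibition of TGF-beta-driven CAGA-GFP reporter expression in HEPG2 cells is measured by cellular GFP fluorescence after 18 h stimulation with 500 pg/mL recombinant TGF-beta in 1% FBS medium at 37 degrees C.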
KB-3-1 cytotox: KB-3-1 parental cell cytotoxicity; KB-3-1 viability, CellTiter-Glo ATP luminescence, 72 h; Potency, µM (top dose mostly 46.1 µM), most hits filed as cytotoxic; 400,000 tested, 1.4% active; AID 1347075; note: nearly all actives have a fitted effect of over 60% in size
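Viability of parental KB-3-1 cells, measured by CellTiter-Glo luminescence, followed a 72 h incubation at 37 °C with pinned compounds in phenol-red-free DMEM containing 10% FBS.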
HT1080 IDH1KD tx: kills HT-1080 cells with IDH1 knockdown; HT-1080 IDH1 knockdown viability, ATP luminescence, 48 h; Potency, µM (top dose mostly 46.1 µM), actives largely listed as cytotoxic; 360,000 tested, 2% active
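Knockdown cells (IDH1KD HT-1080) received compounds 2 h after plating at 750 cells/well and were kept 48 h at 37 °C in 5% FBS RPMI. A CellTiter-Glo luminescence read gave % activity for curve fitting.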
HT1080-NT tox: kills 2HG-producing HT-1080-NT fibrosarcoma cells. HT-1080-NT fibrosarcoma viability, CellTiter-Glo ATP luminescence, 48 h. Potency, µM (top dose mostly 46.1 µM), actives largely listed as cytotoxic. 360,000 tested, 1.6% active;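 note: NT is the 2HG producing partner of a matched IDH1 knockdown line; nearly all actives have a fitted effect of over 55% in size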
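Fibrosarcoma NT cells, 750 per well in 5% FBS RPMI, were exposed to compound for 48 hours. Viability: CellTiter-Glo luminescence.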
KB-V1 cytotox: kills drug-selected multidrug resistant KB-V1 cells | 400,000 tested, 3.4% active | KB-V1 MDR cells viability, CellTiter-Glo, 72 h | Potency, µM (titrated, usually from 46.1 µM), actives largely listed as cytotoxic; note: nearly all actives have a fitted effect of over 60% in size
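Potencies derive from concentration-effect curves fitted to normalized luminescence (CellTiter-Glo) of KB-V1 cells treated for 72 h at 37 degrees C in phenol-red-free DMEM containing 10% FBS.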
HepG2 viability: counter-screen for TGF-b inhibitors: cytotoxicity in HepG2 cells; HepG2 CAGA-GFP viability, ATP luminescence, 18 h; Potency, µM (top dose mostly 46.1 µM), hits mostly cytotoxic; 410,000 tested, 0.76% active; AID 588856
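CellTiter-Glo luminescence gave cytotoxicity after 18 hours at 37 degrees C. The cells were HepG2 CAGA-GFP in 1% FBS DMEM, stimulated with 500 pg/mL TGF-beta after compound addition. %Activity was normalised to no-cell wells (complete cell-killing) and DMSO (no toxicity), and curves were fitted and classified.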
Large screens that a line does not name were inactive. Calls come from the whole dose curve; as a rule, active = well fitted curve in the direction sought with a large enough effect; inconclusive = small, poorly fitted or top-dose-only effect, or another doubt; inactive = no such curve, though single readings can be large; an effect the other way counts as inactive or inconclusive.

C=CCn1c(SCC(=O)c2ccccc2)nnc1-c1cc2ccccc2o1	KB-V1 cytotox inconclusive
Cc1ccc(NC(=O)CCc2nnc3n(CC(C)C)c(=O)c4ccccc4n23)cc1C	none (no result: KB-3-1 cytotox, HT1080 IDH1KD tx, HT1080-NT tox, KB-V1 cytotox)
CCCCc1ccc(NC2=NCC(=O)N2CCc2ccccc2)cc1	TGFb SMAD3 inh inconclusive, KB-3-1 cytotox inconclusive, HT1080 IDH1KD tx 26µM, HT1080-NT tox inconclusive, KB-V1 cytotox inconclusive
O=C(NCC(c1cccs1)N1CCOCC1)C1CCN(S(=O)(=O)c2c(Cl)cccc2Cl)CC1 (centres undefined)	KB-V1 cytotox inconclusive
CC1CCC(NC(=O)C2c3ccccc3C(=O)N2Cc2cccs2)CC1 (centres undefined)	KB-V1 cytotox 3.66µM
CCn1c(CNC(C)=O)nnc1SCC(=O)c1ccc(Br)cc1	HT1080 IDH1KD tx inconclusive, HT1080-NT tox 13µM, HepG2 viability 22µM
CC(C)Nc1ncnc2c1ncn2[C@H]1CN(C2CCCC2)C[C@@H](CO)O1	none
CCN1CCN(c2oc(-c3ccc(COc4ccc(C)cc4)o3)nc2C#N)CC1	none (no result: HT1080 IDH1KD tx, HT1080-NT tox)
CN(Cc1nc(-c2ccccn2)no1)S(=O)(=O)c1ccccc1	none
O=C(Nc1cccc(Cl)c1)c1ccc2nc(CCc3ccccc3)oc2c1	KB-V1 cytotox inconclusive (no result: HT1080 IDH1KD tx, HT1080-NT tox)
Cc1cc(C)cc(NC2=NCC(=O)N2Cc2ccccc2)c1	none
CC(C)(C)Cc1nc2ccccc2n1CCc1ccccc1	KB-3-1 cytotox inconclusive, HT1080 IDH1KD tx inconclusive, HT1080-NT tox inconclusive, KB-V1 cytotox 18µM
CCOc1cc2[nH]c(=S)n(CCC(=O)NC3CCCCC3)c(=O)c2cc1OCC	none
C=CCNc1nc(NCCOc2ccccc2Cl)c2sc(-c3ccccc3)cc2n1	TGFb SMAD3 inh inconclusive, KB-3-1 cytotox inconclusive, HT1080 IDH1KD tx inconclusive, HT1080-NT tox 18µM, KB-V1 cytotox inconclusive
O=S(=O)(Nc1ccc(-c2csc(-c3ccccc3)n2)cc1)c1ccc(F)cc1	TGFb SMAD3 inh inconclusive, KB-3-1 cytotox inconclusive, KB-V1 cytotox inconclusive
Cc1c(Cl)cccc1N1C(=O)CC(Sc2ccccc2N)C1=O (centres undefined)	KB-V1 cytotox inconclusive
COc1cccc(C(=O)Nc2ccccc2C(=O)NC2CC2)c1	none
O=C(Nc1cc(C(F)(F)F)ccc1-n1cncn1)c1ccc([N+](=O)[O-])o1	TGFb SMAD3 inh inconclusive, KB-3-1 cytotox 21µM, KB-V1 cytotox inconclusive
Cc1ccc(CNC(=O)CN(c2ccc(C(C)C)cc2)S(=O)(=O)c2c(C)n[nH]c2C)cc1	TGFb SMAD3 inh 11µM (no result: HT1080 IDH1KD tx, HT1080-NT tox)
C=CCOC(=O)C1=C(C)NC(=S)C(C#N)(CC=C)C1c1ccccc1Cl (centres undefined)	TGFb SMAD3 inh 11.2µM
Cc1nc(NC(=O)C2CC2)sc1C(=O)Nc1ccccc1	none
CC(C)(C)C(=O)NC(=S)NNC(=O)c1sc2ccccc2c1Cl	KB-3-1 cytotox 9.2µM, HT1080 IDH1KD tx 12µM, HT1080-NT tox 16µM, KB-V1 cytotox 10µM, HepG2 viability 11µM
S=c1[nH]nc(-c2ccco2)n1/N=C/C(Cl)=C/c1ccccc1	TGFb SMAD3 inh inconclusive, HT1080 IDH1KD tx inconclusive, HT1080-NT tox inconclusive
O=C(/C=C/c1ccccc1)NC(=S)Nc1ccccc1C(=O)NC1CCCCC1	KB-V1 cytotox inconclusive
C[C@H](C[C@H](O)[C@H]1OC1(C)C)C1=C2C[C@H](O)C3[C@@]4(C)CCC(=O)C(C)(C)C4CC[C@]3(C)[C@@]2(C)CC1 (some centres undefined)	TGFb SMAD3 inh inconclusive, KB-3-1 cytotox inconclusive, HT1080 IDH1KD tx inconclusive, HT1080-NT tox inconclusive, KB-V1 cytotox 3.7µM, HepG2 viability 16µM
COc1ccc2nc(N/C(N)=N/C(=S)Nc3c(C)cccc3C)nc(C)c2c1	TGFb SMAD3 inh inconclusive, KB-3-1 cytotox inconclusive, KB-V1 cytotox inconclusive
CCCOc1ccc(/C=N/Nc2ccccc2[N+](=O)[O-])c(O)c1	KB-3-1 cytotox inconclusive, HT1080 IDH1KD tx inconclusive, KB-V1 cytotox inconclusive
CCOC(=O)c1c(C)[nH]c(C)c1C(=O)COC(=O)/C=C/c1ccc(OC)cc1	KB-3-1 cytotox inconclusive, HT1080 IDH1KD tx 15µM, HT1080-NT tox inconclusive, KB-V1 cytotox 13µM
O=C(Nc1ccc(S(=O)(=O)N2CCN(Cc3ccccc3)CC2)cc1)c1cnccn1	KB-3-1 cytotox 10.3µM, KB-V1 cytotox 2.31µM

High-throughput results deposited in PubChem by National Center for Advancing Translational Sciences (NCATS).
